Data published in PubChem BioAssay AID1159580 (chemical genetic matrix, 2015).
“And” between values parts separate entries of the source, which are not always exact repeats. Equal entries are not always repeated. In all, about 5,500 compounds went through this assay and about 2,000 (36%) were called active. Another 18% or so got no clear call; they are omitted. Rule as the data show it: active = normalized growth mostly below about 0.91 (no sharp cut-off); inconclusive = no clear call, values can overlap the other calls; inactive = mostly above about 0.92. Some of the results follow.

Experiment: chemical genetic growth profiling, strain panel (AID 1159580);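 also: tested at 20 µM; growth read once vehicle control cultures reached saturation at 30 °C; 1 = growth at the plate median or of vehicle wells; lower values mean less growth of the strain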
Conditions: S. cerevisiae deletion strains, growth OD

Measured: normalized growth

O=C1[C@H](CCC(O)c2ccc(F)cc2)[C@@H](c2ccc(O)cc2)N1c1ccc(F)cc1 (stereo partly specified)
inactive: locus YAL013W, strain DEP1, active compounds read low 0.988 | locus YAL021C, strain ccr4, active compounds read low 0.999 | locus YAL026C, strain drs2, active compounds read low 0.976 | locus YAL030W, strain snc1, active compounds read low 0.968 | locus YBL061C, strain skt5, active compounds read low 0.973 | locus YBR009C, strain hhf1, active compounds read low 0.981 | locus YBR021W, strain FUR4, active compounds read low 0.962 | locus YBR023C, strain chs3, active compounds read low 0.979 | locus YBR171W, strain sec66, active compounds read low 0.95 | locus YBR229C, strain ROT2, active compounds read low 0.99 | locus YBR231C, strain swc5, active compounds read low 0.976 | locus YBR279W, strain paf1, active compounds read low 0.987 | locus YCL011C, strain gbp2, active compounds read low 0.995 | locus YCL016C, strain dcc1, active compounds read low 0.992 | locus YCL029C, strain bik1, active compounds read low 0.968 | locus YCL069W, strain vba3, active compounds read low 0.97 | locus YCR088W, strain abp1, active compounds read low 0.967 | locus YDL005C, strain med2, active compounds read low 0.956 | locus YDL035C, strain GPR1, active compounds read low 0.989 | locus YDL040C, strain nat1, active compounds read low 0.979 | locus YDL074C, strain BRE1, active compounds read low 0.985 | locus YDL101C, strain DUN1, active compounds read low 0.985 | locus YDL134C, strain PPH21, active compounds read low 0.988 | locus YDL185W, strain tfp1, active compounds read low 0.966 | locus YDL192W, strain arf1, active compounds read low 0.977 | locus YDR001C, strain nth1, active compounds read low 0.976 | locus YDR069C, strain doa4, active compounds read low 0.966 | locus YDR101C, strain arx1, active compounds read low 0.981 | locus YDR137W, strain rgp1, active compounds read low 1.01 | locus YDR150W, strain NUM1, active compounds read low 0.986 | locus YDR159W, strain sac3, active compounds read low 0.931 | locus YDR162C, strain NBP2, active compounds read low 1 | locus YDR195W, strain ref2 0.915 | locus YDR297W, strain sur2, active compounds read low 0.988 | locus YDR318W, strain mcm21, active compounds read low 0.98 | locus YDR334W, strain swr1, active compounds read low 0.983 | locus YDR335W, strain msn5, active compounds read low 0.959 | locus YDR388W, active compounds read low 0.972 | locus YDR392W, strain spt3, active compounds read low 1.03 | locus YDR502C, strain sam2, active compounds read low 0.98 | locus YEL003W, strain gim4, active compounds read low 0.975 | locus YEL037C, strain rad23, active compounds read low 0.957 | locus YEL061C, strain CIN8 (second series), active compounds read low 0.966 | locus YEL061C, strain CIN8, active compounds read low 0.993 | locus YER015W, strain faa2, active compounds read low 0.99 | locus YER016W, strain bim1, active compounds read low 0.968 | locus YER110C, active compounds read low 0.971 | locus YER111C, strain swi4, active compounds read low 0.969 | locus YER155C, strain BEM2 (second series), active compounds read low 0.973 | locus YER155C, strain BEM2, active compounds read low 1 | locus YER167W, strain BCK2, active compounds read low 0.986 | locus YFR010W, strain ubp6, active compounds read low 0.951 | locus YGL078C, strain dbp3, active compounds read low 0.976 | locus YGL086W, strain mad1, active compounds read low 0.984 | locus YGL167C, strain pmr1, active compounds read low 0.965 | locus YGL173C, strain kem1, active compounds read low 0.979 | locus YGL227W, strain vid30, active compounds read low 0.974 | locus YGL240W, strain doc1, active compounds read low 0.978 | locus YGL248W, strain PDE1, active compounds read low 0.991 | locus YGR078C, strain PAC10, active compounds read low 1 | locus YGR135W, strain pre9, active compounds read low 0.972 | locus YGR229C, strain SMI1, active compounds read low 1.01 | locus YGR252W, strain gcn5, active compounds read low 1.01 | locus YHR013C, strain ard1, active compounds read low 0.951 | locus YHR027C, strain rpn1, active compounds read low 0.972 | locus YHR030C, strain SLT2, active compounds read low 0.983 and 0.956 | locus YHR079C, strain IRE1 (second series), active compounds read low 0.96 | locus YHR079C, strain IRE1, active compounds read low 0.961 | locus YHR094C, strain hxt1, active compounds read low 0.977 | locus YHR129C, strain ARP1, active compounds read low 0.987 | locus YHR142W, strain chs7, active compounds read low 0.901 | locus YHR200W, strain rpn10, active compounds read low 0.974 | locus YIL066C, strain RNR3, active compounds read low 0.985 | locus YIL073C, strain SPO22, active compounds read low 0.961 | locus YIL125W, strain kgd1, active compounds read low 0.99 | locus YIR030C, strain dcg1, active compounds read low 0.967 | locus YJL092W, strain hpr5, active compounds read low 0.972 | locus YJL095W, strain BCK1 (second series), active compounds read low 0.975 | locus YJL095W, strain BCK1, active compounds read low 0.98 and 1 | locus YJL115W, strain asf1, active compounds read low 0.983 | locus YJL129C, strain trk1, active compounds read low 0.877 | locus YJL134W, strain LCB3, active compounds read low 0.989 | locus YJL154C, strain vps35, active compounds read low 0.974 | locus YJL164C, strain tpk1, active compounds read low 0.981 | locus YJL166W, strain qcr8, active compounds read low 0.952 | locus YJL168C, strain set2, active compounds read low 0.965 | locus YJL187C, strain SWE1 (second series), active compounds read low 0.979 | locus YJL187C, strain SWE1, active compounds read low 0.975 | locus YJR043C, strain POL32, active compounds read low 0.985 | locus YJR066W, strain TOR1, active compounds read low 0.929
active: locus YGL253W, strain hxk2, active compounds read low 0.908
